VHR inh abs – blocks human VHR1 dual specificity phosphatase; P51452; recombinant VHR phosphatase, pNPP absorbance; inhibition, % at 13.3 µM; actives 0.52% (n = 290,000); AID 1654; in the data active = inhibition above about 50%
Target sequence (P51452 whole entry, looked up): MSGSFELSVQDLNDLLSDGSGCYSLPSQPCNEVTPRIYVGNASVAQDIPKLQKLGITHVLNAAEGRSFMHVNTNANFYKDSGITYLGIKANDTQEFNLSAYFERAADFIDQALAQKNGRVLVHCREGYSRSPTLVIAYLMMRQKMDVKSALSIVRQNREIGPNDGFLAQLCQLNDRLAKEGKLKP
Mtb RmlCD inh – M. tuberculosis RmlC/RmlD inhibition. RmlC+RmlD coupled enzyme assay, percent inhibition; primary screen in compound mixtures. inhibition, % at 3.6 µM. AID 1533. actives 0.03% (n = 160,000); in the data active = inhibition mostly above about 34%, no sharp cut-off
Numbers without * were called inactive; nt = no result shown. The list is not random: actives were taken first. Their share in the collection is about 0.54%.

SMILES | VHR inh abs | Mtb RmlCD inh
COc1ccc(S(=O)(=O)N(CCc2ccccc2)CC(N)=O)cc1 | 8 | 20
O=C(COc1ccc([N+](=O)[O-])cc1)NNC(=O)c1cccs1 | 17 | 5
COc1ccc(CCN2CC(C(=O)NCCc3cnn(C)c3)CCC2=O)cc1 (stereo not drawn) | -2 | nt
COc1ccc2cc(C(=O)N3CCc4ccccc43)[nH]c2c1 | 53* | nt
Cc1ccc(Cl)cc1S(=O)(=O)N1CCC(C(=O)NC2CCN(Cc3ccccc3)CC2)CC1 | 26 | nt
COC(=O)c1cc(NC(=O)CSc2nnc(N)s2)ccc1Cl | 17 | nt
CSc1nc2c(c(=O)[nH]c(=O)n2C)n1Cc1ccccc1 | 1 | nt
O=c1oc2c(CN3CCOCC3)c(O)ccc2c2c1CCCC2 | 14 | 44*
Cc1cccn2c(=O)c3cc(C(=O)NC4CCCC4)c(=N)n(CCc4ccccc4)c3nc12 | 2 | nt
O=c1[nH]c(C2CCN(S(=O)(=O)c3ccc(S(=O)(=O)NC4CC4)cc3)CC2)nc2c1nnn2Cc1ccc(F)cc1 | 59* | nt
CC1(C(=O)N(CC(=O)NC2CCCC2)Cc2ccc(Cl)cc2)CC(=O)N=C2C=CC=CN21 (stereo not drawn) | 52* | nt
CCOc1ccc2nc(SCC(=O)NC3CCCCC3)[nH]c2c1 | -17 | nt
NS(=O)(=O)c1ccc(NC(=S)Nc2ccn(Cc3cccc4ccccc34)n2)cc1 | 16 | -4
C=C(C)CSc1nc2c(c(=O)[nH]c(=O)n2C)n1Cc1ccccc1 | 18 | nt
CCc1ccccc1NC(=O)c1ccc2nc(N3CCOCC3)sc2c1 | 10 | nt
O=C(CN1CCN(c2ccccc2O)CC1)NC(c1ccccc1)c1ccccc1 | 18 | -8
Cn1c(=O)[nH]c(=O)c2c1nc(SCC(N)=O)n2Cc1cccc(Br)c1 | 52* | nt
CCOc1ccc(S(=O)(=O)N2CCCC(C(=O)N3CCOCC3)C2)cc1C (stereo not drawn) | 17 | nt
Oc1c(Cl)cc(Cl)cc1C=Nc1ccc(N2CCOCC2)cc1 | 60* | nt
COc1ccccc1OCC(=O)Nc1ccc(S(=O)(=O)N(C)c2ccccc2)cc1 | -29 | nt
Nc1ccc(-c2nc3c(Cl)c(N)ccc3[nH]2)cc1 | 0 | 8
O=C(O)c1ccc(NC(=O)C2(c3ccccc3)CCCC2)cc1 | 17 | -5
CCCCOCCCNC(=O)CN1C(=O)c2ccccc2C1=O | 24 | 57
CCCCN1C(=O)C(=O)N(CC(=O)NC2CCCc3ccccc32)C1=O (stereo not drawn) | 2 | -7
Cc1ccc(S(=O)(=O)N2CN(Cc3ccco3)c3nc4ccccc4nc32)cc1 | 19 | 10
SMILES | VHR inh abs | Mtb RmlCD inh
Cc1ccc(NC(=O)CCC(=O)N/N=C/c2ccccc2O)cc1 | 10 | nt
O=C(N/N=C/c1ccc(F)cc1)c1sccc1OCc1ccc(F)cc1 | 6 | nt
O=C(Oc1c(CN2CCOCC2)cc(Cl)c2cccnc12)c1cccs1 | 52* | 6
COc1ccccc1C(=O)N/C(=C\c1cn(C)c2ccccc12)C(=O)NCCCN1CCOCC1 | 57* | nt
O=C(c1cc(COc2ccc3ncccc3c2)on1)N1CCC[C@H]1CO | 53* | nt
OC(CNC1CCCC1)COc1ccc(-c2ccccc2)cc1 (stereo not drawn) | 48 | nt
COc1ccc(CNC(=O)CN(Cc2ccc(C)cc2)C(=O)c2csnn2)cc1 | 24 | nt
O=C(O)C=C1CCN(c2ncc(C(F)(F)F)cc2Cl)CC1 | 32 | -16
O=C(Nc1ccc(N2CCOCC2)cc1)c1cccc(-n2cnnc2)c1 | 53* | nt
CCN(C(=O)CN1C(=O)S/C(=C\c2cccc(OC)c2)C1=O)C1CCS(=O)(=O)C1 (stereo not drawn) | 52* | nt
COc1ccccc1CNC(=O)c1ccc(C)s1 | 17 | nt
CN(C(=O)CSc1nnc(N)s1)C1CCCCC1 | 34 | nt
c1csc(CN2CCNCC2)c1 | 56* | -5
CCN1/C(=C/C=C/c2oc3ccc(-c4ccccc4)cc3[n+]2CC)Oc2ccc(-c3ccccc3)cc21 | 6 | -10
Cc1cc(-c2nn(-c3ccccc3F)cc2CN2CCCC(O)C2)c(C)s1 (stereo not drawn) | 53* | 5
O=C(NNC(=O)c1cccnc1)c1ccncc1 | -46 | nt
COc1ccccc1NC(=O)C1CCCN1S(=O)(=O)c1cccc2nsnc12 (stereo not drawn) | 2 | nt
CCOc1ccccc1CN1CCNC(=O)C1CC(=O)N(C)C1CCOCC1 (stereo not drawn) | 8 | nt
Cc1nc2nc(SCC(=O)NCCCN3CCCCCC3)nn2c(C)c1Cc1ccccc1 | 17 | nt
Cc1nc2sccn2c(=O)c1CCN1CCC(=C(c2ccccc2)c2ccc(F)cc2)CC1 | -3 | nt
O=C(C1CC(c2ccc(F)cc2)=NO1)N1CCc2ccccc2C1 (stereo not drawn) | 29 | 5
O=C1c2ccc(Br)cc2C(=O)N1c1ccc(Cl)cn1 | 33 | nt
COc1cccc(OCc2cc(C(=O)N3CCNC(=O)C3Cc3ccccc3)no2)c1 (stereo not drawn) | 1 | nt
O=C(NCCOc1ccc(F)cc1)C1CCC(=O)N(CCc2ccccn2)C1 (stereo not drawn) | 57* | nt
N=c1c2c(ncn1CCN1CCOCC1)Oc1ccc3ccccc3c1C2c1ccccc1 (stereo not drawn) | 55* | nt
COc1ccc2c(c1)-c1nc(/N=C/c3cccc(OC)c3O)sc1CC2 | 1 | -11
CC(C)(C)c1ccc2c(c1)OC(C(=O)N/N=C\c1ccncc1)CO2 (stereo not drawn) | 13 | -11
CC(C)(C)NC(=O)CSc1nc2[nH]ncc2c(=O)[nH]1 | 12 | -3
CCC1CCCCN1CCCNC(=O)Cn1cc2c(n1)-c1c(oc(C(=O)N3CCCC3)c1C)CC2 (stereo not drawn) | 56* | nt
